Reference: the supplement of paper PMC4466140

What was measured:
Experiment in all cases: SPOT peptide array binding signal intensity (averaged, normalized) (arbitrary units (background-subtracted, floor 0; scale differs between SH3 domains)); higher = stronger binding of the SH3 domain to the peptide
AgAbp1 = molecular target: AgAbp1
Outline: (§1)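 Spot intensities were captured after detection with anti-GST antibody, an HRP-linked anti-mouse secondary and luminol, and quantified with Genespotter. The probes were GST-fused SH3 domains from four yeast species, produced in E. coli BL21(DE3), purified on glutathione Sepharose and incubated at 10 μg/ml overnight at 4°C on cellulose-bound synthetic 15-mer peptides with cysteines replaced by serines. Binding signal is the normalized, background-subtracted spot intensity averaged over replicates, and its arbitrary units differ between domains.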

AgBbc1 = molecular target: AgBbc1
Outline: as §1

AgBem1-D1 = molecular target: AgBem1-D1
Outline: as §1

AgBzz1-D1 = molecular target: AgBzz1-D1
Outline: as §1

AgBzz1-D2 = molecular target: AgBzz1-D2
Outline: as §1

AgCyk3 = molecular target: AgCyk3
Outline: as §1

AgFus1 = molecular target: AgFus1
Outline: as §1

AgHof1 = molecular target: AgHof1
Outline: as §1

AgHse1 = molecular target: AgHse1
Outline: as §1

AgLsb1 = molecular target: AgLsb1
Outline: as §1

AgLsb4 = molecular target: AgLsb4
Outline: as §1

AgMyo5 = molecular target: AgMyo5
Outline: as §1

AgNbp2 = molecular target: AgNbp2
Outline: as §1

AgRvs167 = molecular target: AgRvs167
Outline: as §1

AgSho1 = molecular target: AgSho1
Outline: as §1

AgSla1-D1-D2 = molecular target: AgSla1-D1-D2
Outline: as §1

AgSla1-D3 = molecular target: AgSla1-D3
Outline: as §1

CaAbp1-D1 = molecular target: CaAbp1-D1
Outline: as §1

CaAbp1-D2 = molecular target: CaAbp1-D2
Outline: as §1

CaBbc1 = molecular target: CaBbc1
Outline: as §1

CaBem1-D1 = molecular target: CaBem1-D1
Outline: as §1

CaBzz1-D1 = molecular target: CaBzz1-D1
Outline: as §1

CaBzz1-D2 = molecular target: CaBzz1-D2
Outline: as §1

CaCyk3 = molecular target: CaCyk3
Outline: as §1

CaFus1 = molecular target: CaFus1
Outline: as §1

CaHof1 = molecular target: CaHof1
Outline: as §1

CaHse1 = molecular target: CaHse1
Outline: as §1

CaLsb1 = molecular target: CaLsb1
Outline: as §1

CaLsb4 = molecular target: CaLsb4
Outline: as §1

CaMyo5 = molecular target: CaMyo5
Outline: as §1

CaNbp2 = molecular target: CaNbp2
Outline: as §1

CaRvs167 = molecular target: CaRvs167
Outline: as §1

CaRvs167-3 = molecular target: CaRvs167-3
Outline: as §1

CaSho1 = molecular target: CaSho1
Outline: as §1

CaSla1-D1-D2 = molecular target: CaSla1-D1-D2
Outline: as §1

CaSla1-D3 = molecular target: CaSla1-D3
Outline: as §1

ScAbp1 = molecular target: ScAbp1
Outline: as §1

ScBbc1 = molecular target: ScBbc1
Outline: as §1

ScBem1-D1 = molecular target: ScBem1-D1
Outline: as §1

ScBzz1-D1 = molecular target: ScBzz1-D1
Outline: as §1

ScBzz1-D2 = molecular target: ScBzz1-D2
Outline: as §1

ScCyk3 = molecular target: ScCyk3
Outline: as §1

ScFus1 = molecular target: ScFus1
Outline: as §1

ScHof1 = molecular target: ScHof1
Outline: as §1

ScHse1 = molecular target: ScHse1
Outline: as §1

ScLsb1 = molecular target: ScLsb1
Outline: as §1

ScLsb2 = molecular target: ScLsb2
Outline: as §1

ScLsb3 = molecular target: ScLsb3
Outline: as §1

ScLsb4 = molecular target: ScLsb4
Outline: as §1

ScMyo3 = molecular target: ScMyo3
Outline: as §1

ScMyo5 = molecular target: ScMyo5
Outline: as §1

ScNbp2 = molecular target: ScNbp2
Outline: as §1

ScPex13 = molecular target: ScPex13
Outline: as §1

ScRvs167 = molecular target: ScRvs167
Outline: as §1

ScSho1 = molecular target: ScSho1
Outline: as §1

ScSla1-D1-D2 = molecular target: ScSla1-D1-D2
Outline: as §1

ScSla1-D3 = molecular target: ScSla1-D3
Outline: as §1

SpAbp1-D1 = molecular target: SpAbp1-D1
Outline: as §1

SpBbc1 = molecular target: SpBbc1
Outline: as §1

SpBzz1-D1 = molecular target: SpBzz1-D1
Outline: as §1

SpBzz1-D2 = molecular target: SpBzz1-D2
Outline: as §1

SpCyk3 = molecular target: SpCyk3
Outline: as §1

SpHof1 = molecular target: SpHof1
Outline: as §1

SpHof1-2 = molecular target: SpHof1-2
Outline: as §1

SpHof1-3 = molecular target: SpHof1-3
Outline: as §1

SpHse1 = molecular target: SpHse1
Outline: as §1

SpLsb1 = molecular target: SpLsb1
Outline: as §1

SpLsb4 = molecular target: SpLsb4
Outline: as §1

SpMyo1 = molecular target: SpMyo1
Outline: as §1

SpNbp2 = molecular target: SpNbp2
Outline: as §1

SpPex13 = molecular target: SpPex13
Outline: as §1

SpRvs167 = molecular target: SpRvs167
Outline: as §1

SpSla1-D1-D2 = molecular target: SpSla1-D1-D2
Outline: as §1

SpSla1-D3 = molecular target: SpSla1-D3
Outline: as §1

Measured: SPOT peptide array binding signal intensity

ISPPASPPPEFDFSK
0.5: SpHof1-2
781: AgMyo5
1: CaHof1 | CaHse1 | SpBzz1-D2 | SpSla1-D1-D2
27.5: AgHse1
14.5: CaBzz1-D2
0.333: AgRvs167
6: SpHse1
≤ 0: AgAbp1 | AgBbc1 | AgBem1-D1 | AgBzz1-D1 | AgCyk3 | AgHof1 | AgLsb1 | AgLsb4 | AgNbp2 | AgSho1 | AgSla1-D3 | CaAbp1-D1 | CaBbc1 | CaBem1-D1 | CaBzz1-D1 | CaCyk3 | CaFus1 | CaLsb1 | CaLsb4 | CaNbp2 | CaRvs167-3 | CaSho1 | CaSla1-D1-D2 | ScAbp1 | ScBbc1 | ScBem1-D1 | ScBzz1-D1 | ScBzz1-D2 | ScCyk3 | ScFus1 | ScHof1 | ScHse1 | ScLsb1 | ScLsb2 | ScLsb3 | ScLsb4 | ScNbp2 | ScPex13 | ScRvs167 | ScSho1 | ScSla1-D1-D2 | SpAbp1-D1 | SpBzz1-D1 | SpCyk3 | SpHof1 | SpHof1-3 | SpLsb1 | SpLsb4 | SpNbp2 | SpPex13 | SpRvs167
3: SpSla1-D3
2.5: SpBbc1
4: AgFus1
0.833: CaRvs167
5: AgSla1-D1-D2
22.5: AgBzz1-D2
1.5: CaAbp1-D2 | CaSla1-D3
428: ScMyo5
40: CaMyo5
1120: ScMyo3
877: SpMyo1
3.5: ScSla1-D3

PIVPSSPAPPLPLSG
1: CaRvs167-3 | ScSla1-D1-D2 | SpPex13
0.5: CaSla1-D1-D2
13.5: AgHse1
14.5: CaFus1
19: CaBzz1-D1
1220: SpMyo1
611: CaMyo5
4.5: CaNbp2
3230: AgMyo5
3220: ScMyo5
3.5: SpRvs167
1.5: ScBzz1-D2 | SpBzz1-D2
2720: ScMyo3
11.2: CaBzz1-D2
52.5: SpBzz1-D1
7: AgSla1-D1-D2 | SpHse1
≤ 0: AgAbp1 | AgBbc1 | AgBem1-D1 | AgBzz1-D1 | AgBzz1-D2 | AgCyk3 | AgFus1 | AgHof1 | AgLsb1 | AgLsb4 | AgNbp2 | AgRvs167 | AgSho1 | AgSla1-D3 | CaAbp1-D1 | CaAbp1-D2 | CaBbc1 | CaBem1-D1 | CaCyk3 | CaHof1 | CaHse1 | CaLsb1 | CaLsb4 | CaRvs167 | CaSho1 | CaSla1-D3 | ScAbp1 | ScBbc1 | ScBem1-D1 | ScCyk3 | ScFus1 | ScHof1 | ScHse1 | ScLsb1 | ScLsb2 | ScLsb3 | ScLsb4 | ScNbp2 | ScPex13 | ScRvs167 | ScSho1 | SpAbp1-D1 | SpCyk3 | SpHof1 | SpHof1-2 | SpHof1-3 | SpLsb1 | SpLsb4 | SpNbp2 | SpSla1-D1-D2 | SpSla1-D3
7.5: ScBzz1-D1 | ScSla1-D3
6: SpBbc1

QPPLPSSAPPIPTSH
4.25: SpBbc1
0.5: CaRvs167-3
1730: AgMyo5
1600: ScMyo5
510: CaMyo5
≤ 0: AgAbp1 | AgBbc1 | AgBem1-D1 | AgBzz1-D2 | AgCyk3 | AgFus1 | AgHof1 | AgHse1 | AgLsb1 | AgLsb4 | AgNbp2 | AgRvs167 | AgSho1 | AgSla1-D1-D2 | AgSla1-D3 | CaAbp1-D1 | CaAbp1-D2 | CaBbc1 | CaBzz1-D1 | CaCyk3 | CaFus1 | CaHof1 | CaHse1 | CaLsb1 | CaLsb4 | CaNbp2 | CaRvs167 | CaSho1 | CaSla1-D1-D2 | CaSla1-D3 | ScAbp1 | ScBbc1 | ScBem1-D1 | ScBzz1-D1 | ScBzz1-D2 | ScCyk3 | ScFus1 | ScHof1 | ScHse1 | ScLsb1 | ScLsb2 | ScLsb3 | ScLsb4 | ScNbp2 | ScPex13 | ScRvs167 | ScSho1 | ScSla1-D1-D2 | ScSla1-D3 | SpBzz1-D1
2510: ScMyo3
35: AgBzz1-D1
8.5: CaBem1-D1
2.5: CaBzz1-D2 | SpAbp1-D1
